Measured values as given in PubChem BioAssay (NCI).
Several values for one entry are separate records, joined by “and”; a condition that tells them apart may be missing. Identical values can stand only once. The panel holds about 83,000 compounds, 20% with a hit somewhere; the sample as a whole holds those more often.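 Testing used 96-well plates and a 48-hour single-concentration exposure. Example: -40 means 40% of the starting cells died.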 A number with no mark means an inactive call. Activity calls are given as the source filed them. Rule for the calls: active = growth percent below 10; inactive = the rest.

Tested on: HL-60(TB) leukemia
Experiment: NCI-60 one-dose screen, 48 h (100 = growth as untreated, 0 = no growth, -100 = all killed)
Details: 10 µM unless noted

Compound | growth
CCCCCc1cc[n+](CC(=O)c2ccccc2)cc1 | 91% and 99.9%
COc1cc2c(cc1OC)C1(C)N(CC2)C(=O)OC1(C)C (centres undefined) | -79.2% (active)
Cc1cc(S(=O)(=O)/N=C(\N)n2nc(C)c(C)c2C)c(SCc2ccccc2)cc1Cl | 81.9%
Cc1c(O)ccc(SC#N)c1C | 101%
O=C1Nc2ccc(I)cc2C1=O | 111%
COc1ccc(C(=O)COc2ccc(/C=C3\Oc4ccc5ccccc5c4C3=O)cc2)cc1 | 87.3%
N#CC1C(C#N)C2c3ccccc3C=CN2C1C(=O)c1ccc(Br)cc1 (centres undefined) | 101%
CC(C)OC(=O)Nn1cnc2ccccc21 | 96.5%
O=C(Nc1ccc2cc3ccc(NC(=O)N4CCCCCC4)cc3nc2c1)N1CCCCCC1 | -49.6% (active)
C=C(C)[C@@H]1CC[C@]2(C(=O)OC)CC[C@]3(C)[C@H](CC[C@@H]4[C@@]5(C)C/C(=C/NC(N)=S)C(=O)C(C)(C)[C@@H]5CC[C@]43C)[C@@H]12 | 95%
COc1ccc(/C(C#N)=C/c2ccccn2)cc1 | 91.8% and 78.1%
CS(=O)(=O)Nc1cc(-c2ccc3ncnc(Nc4ccc5c(cnn5Cc5cccc(F)c5)c4)c3c2)cnc1Cl | -23.9% (active)
COc1ccc(OC)c(NC=O)c1 | 62.2%
N#Cc1c(-c2cccs2)cc(-c2cccnc2)[nH]c1=O | 97.6%
Clc1ccc2c(NCCCNCc3ccc4c(c3)OCO4)ccnc2c1 | 76.3%
O=[N+]([O-])c1ccc(NS(=O)(=O)c2ccccc2)c2ccccc12 | 21.2%
COc1ccc(-c2csc(N(C(=O)N3CCN(c4cc5c(cc4F)c(=O)c(C(=O)O)cn5C4CC4)CC3)c3ccccc3)n2)cc1 | -29.6% (active)
O=C(Nc1cccc(F)c1)c1cc(=O)[nH]c2cc(Br)ccc12 | 3.41% (active)
Cc1cc(Nc2ncnc3ccc(NC4=NC(C)(C)CO4)cc23)ccc1Oc1ccn2ncnc2c1 | 5.69% (active)
C=CC[N+]1(CCO)CCN=C1CCCCCCCCCCCCC (centres undefined) | -31.8% (active)

Compound | growth
COc1cc(-c2ccc(N=Nc3ccc4c(S(=O)(=O)O)ccc(N)c4c3O)c(OC)c2)ccc1N=Nc1ccc2c(S(=O)(=O)O)ccc(N)c2c1O | 115%
CC1=CCC2CC1C2(C)C (centres undefined) | 105% and 92.9%
N=C(N)c1ccc(-c2ccc(-c3cncc4ccccc34)s2)cc1F | -45.5% (active)
O=C(Nc1cccc(C2=NCCN2)c1)c1ccc(OCCCOc2ccc(C(=O)Nc3cccc(C4=NCCN4)c3)cc2)cc1 | -27.3% (active)
CCOC(=O)c1ccc2c(c1)nc(-c1ccc(Cl)cc1)n2-c1cc(C(C)(C)C)[nH]n1 | -14.7% (active)
CCOC(=O)C(N)Cc1cc(I)c(O)c(I)c1 (centres undefined) | 99.9% and 132%
N#CC1=C(/N=C/c2ccccc2)Oc2c(ccc3ccccc23)C1c1ccccc1 (centres undefined) | 0.269% (active)
CCCCNC(=O)Oc1ccc(/C(=C(\C)c2ccc(OC)cc2)c2ccc(OCCN3CCCCC3)cc2)cc1 | 34.6%
NC(=S)NN=C1CCC(C2CCCCC2)CC1 (centres undefined) | 91.2% and 70.9%
Cc1nn(-c2ccccc2)c2nc3nc4c(c(N)c3c(-c3ccc(Cl)cc3)c12)CCCC4 | 104%
COc1ccc(-c2[nH]ncc2Nc2cc(OC)c(OC)c(OC)c2)cc1 | 31.6%
CCN1/C(=C\c2cc[n+](CC)c3ccccc23)C=Cc2ccccc21 | 5.97% (active)
c1ccc(-c2cn3ccnc3c(-c3ccc4ncn(C5CCCCC5)c4c3)n2)cc1 | 32.9%
CCCCCCCCCCCCCCCCCCOc1ccccc1CC(=O)OCC[N+]1(C)CCCC1 | 22.9%
O=C(CNc1nnc(-c2cccnc2SCc2ccccc2)s1)Nc1nc(Cl)cc(Cl)n1 | 96.2%
Oc1ccc(-c2nnc3c4[nH]ccc4ncn23)cc1 | 106%
CCCCn1c(=O)[nH]c(N)c([C@@H]2c3c([nH]c(=O)n(CCCC)c3=O)Oc3ccc4ccccc4c32)c1=O | 13.4%
Cc1ccc(N)c(S(=O)(=O)O)c1 | 74.5%
COc1ccc2[nH]cc(C(c3cc(F)cc(F)c3)c3c[nH]c4ccc(OC)cc34)c2c1 | 131%
